# Measured values reported in PubChem BioAssay (NCATS).
# A number with no mark means an inactive call. Results filed as inconclusive are left out. A call without a number means that no potency is given here. Calls of active or inactive are those of the source. Calls come from the whole dose curve; as a rule, active = well fitted curve in the direction sought with a large enough effect; inconclusive = small, poorly fitted or top-dose-only effect, or another doubt; inactive = no such curve, though single readings can be large; an effect the other way counts as inactive or inconclusive.
# How the values were obtained:
# [1] = tested on: Zika virus NS2B-NS3 protease (unlinked complex); test: Primary screen GU Rhodamine qHTS for Zika virus inhibitors: Unlinked NS2B-NS3 protease assay (AID 1347159); note: nearly all actives have a fitted effect of over 60% in size; note: potency is the fitted concentration of half-maximal effect
# Summary of the method: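 Noncovalent NS2B hydrophilic domain/NS3 protease complex (25 nM final) in 10 mM Tris-HCl pH 8.0, 0.01% Tween 20, preincubated 15 min with compounds (up to 114 microM), then 1.5 microM Rhodamine110 substrate. Fluorescence change over 15 min fitted to 4-parameter Hill.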
# [2] = tested on: Zika virus NS2B-NS3 protease (linked construct); test: Primary screen NINDS Rhodamine qHTS for Zika virus inhibitors (AID 1347160); conditions: outcome: dose series up to 57.1 µM unless noted; note: nearly all actives have a fitted effect of over 55% in size
# Summary of the method: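 Purified NS2B-NS3 protease with the NS2B hydrophilic domain joined by a flexible linker (25 nM) in 10 mM Tris-HCl pH 8.0, 0.01% Tween 20, preincubated 15 min at RT with compound; Rhodamine110 peptide substrate 1.5 µM; fluorescence change over 15 min; 4-parameter Hill fit.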
# [3] = biological target: Lysine-specific demethylase 5B (Homo sapiens) (UniProt Q9UGL1); test: Optimization screen for KDM5B Histone Demethylases FDH coupled qHTS against the LOPAC library (AID 1347166)
# Summary of the method: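 KDM5BDeltaAP (200nM final) preincubated 10 min with compound, then 12.5uM H3K4Me3, 25uM a-ketoglutarate, ascorbate, Fe(II), NAD+ and FDH added; 50mM HEPES pH 7.5, 0.01% Tween-20. NADH fluorescence (340/450 nm) change over 30 min, room temperature.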
# [4] = qHTS to identify inhibitors of the type 1 interferon - major histocompatibility complex class I in skeletal muscle: primary screen against the NCATS LOPAC collection (AID 1347405);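 note: lytic HiBiT luminescence reporting HLA-B protein level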
# Summary of the method: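 CRISPR-engineered immortalized human myoblasts (C25cl48) with HiBiT fused to endogenous HLA-B*08:01, stimulated with 4 ng/ml IFN-beta. LOPAC compounds tested as a 7-point 1:4.3 titration (top 46 uM final), 24 h at 37 C; lytic HiBiT luminescence read.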
# [5] = qHTS for inhibitors of adenylyl cyclases using a fission yeast platform: a pilot screen against the NCATS LOPAC library (AID 1347410)
# Summary of the method: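 Growth medium went into the plates first, then compounds were pinned (final up to 57 µM), then CHP2027 yeast were added. Plates were incubated overnight (18 h) at 30C in the dark, and GFP was measured by laser scanning cytometry.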
# [6] = Validation qHTS assay for inhibitors of Activation Induced Cytidine Deaminase (AID): UDG Counterscreen signal (AID 1347427)
# Summary of the method: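 Counterscreen read of UDG activity (2 U/mL, 4/3x) in the FRET deamination format with AID (1 uM, 4/3x), DJC20/DJC23 substrates (250 nM, 4x), 4 h at room temperature. NaOH stop, fluorescence at 560 ex/665 em.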
# [7] = biological target: Single-stranded DNA cytosine deaminase (Homo sapiens) (UniProt Q9GZX7); test: Validation qHTS assay for inhibitors of Activation Induced Cytidine Deaminase (AID): AID signal (AID 1347429)
# Summary of the method: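 FRET deamination assay: 1 uM AID (4/3x stock) with UDG, compound up to 114 uM, then 250 nM DJC20/DJC23 substrate (4x stock) for 4 hr at room temperature. NaOH added, 30 min; fluorescence read 540/590 nm.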
# [8] = Primary qHTS for inhibitors of La Crosse Virus (LACV) - induced cell death in SH-SY5Y cells (AID 1508616);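 note: top concentration of the series differs between compounds; higher means more rescue of cells from virus-induced death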
# Summary of the method: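 SH-SY5Y cells (6000/well) plated 24 h, then given compounds by pin transfer and LACV at 0.01 MOI for 6 days at 37C. Viability measured by ATPLite luminescence, normalized to infected DMSO and uninfected DMSO.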
# [9] = biological target: Calcium and integrin-binding protein 1 (Homo sapiens) (UniProt Q99828); test: Primary qHTS for Identification of Calcium Integrin Binding Protein 1 (CIB1) Competitor (AID 1508620);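 note: GST tagged CIB1 binding a fluorescein labelled alphaIIb integrin peptide tracer; top concentration of the series differs between compounds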
# Summary of the method: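 Fluorescence polarization competition: GST-tagged CIB1 (1 uM final) preincubated with compound 15 min at room temperature, then FITC-labelled alphaIIb peptide (100 nM final) added. After 15 min at room temperature, polarization read at Ex 480/Em 540.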
# [10] = qHTS to identify inhibitors of the type 1 interferon - major histocompatibility complex class I in skeletal muscle: primary screen against the NCATS Pharmaceutical Collection (AID 1347407);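 note: luminescence of HiBiT knocked into endogenous HLA-B as interferon-induced MHC class I level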
# Summary of the method: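 Cells were seeded with 4 ng/ml IFN-beta, incubated 1 h, then dosed with compounds over eight 1:5 steps up to 46 uM final. After 24 h at 37 C, HiBiT lytic reagent was added and luminescence read after 10 min lysis in the dark.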
# [11] = biological target: Protein phosphatase 1D (Homo sapiens) (UniProt O15297); test: RapidFire Mass Spectrometry qHTS Assay for Modulators of WT P53-Induced Phosphatase 1 (WIP1) (AID 1347424);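 note: amount of dephosphorylated VEPPL-S-QETFS peptide product formed by WIP1; series mostly up to about 63 µM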
# Summary of the method: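 10 nM WIP1 preincubated with compounds 1 hr at room temperature in pH 7.5 Tris buffer with 30 mM MgCl2, 1 mM TCEP; 2 uM VEPPL-pS-QETFS phosphopeptide for 5 min, formic acid quench; dephosphorylated product quantified by RapidFire MS against labelled standard.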
# [12] = biological target: Protein phosphatase 1D (Homo sapiens) (UniProt O15297); test: Rhodamine-PBP qHTS Assay for Modulators of WT P53-Induced Phosphatase 1 (WIP1) (AID 1347425)
# Summary of the method: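 WIP1 (5 nM final) was preincubated with compound for 1 hour at room temperature. It then dephosphorylated 10 uM VEPPL-pS-QETFS peptide in Tris-HCl pH 7.5 with 30 mM MgCl2. Released Pi was detected by 10 uM Rh-PBP fluorescence (ex 525/em 598 nm) read at 1-min intervals for 11 min, as delta f1 - f0.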
# [13] = biological target: Calcium and integrin-binding protein 1 (Homo sapiens) (UniProt Q99828); test: Confirmatory qHTS for Identification of Calcium Integrin Binding Protein 1 (CIB1) Competitor (AID 1508617); note: nearly all actives have a fitted effect of over 65% in size
# Summary of the method: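 FP competition: CIB1-GST (1 uM final) in 5 mM HEPES pH 7.4, 125 mM NaCl, 5 mM CaCl2, 0.01% Tween20 preincubated 15 min RT with compounds (up to 114 uM), then FITC-alphaIIb peptide (100 nM), 15 min RT; Ex 480/Em 540.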
# [14] = Tertiary RLuc qRT-PCR qHTS assay for Zika virus inhibitors (AID 1347169); note: potency is the fitted concentration of half-maximal effect; nearly all actives have a fitted effect of over 55% in size
# Summary of the method: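 Orthogonal cell-based infection assay using recombinant ZIKV-RLuc (Cambodian) in Vero cells; compound added prior to virus at MOI 1-2. Incubation lasts 48-72 hrs at 37 degrees C before live-cell Renilla substrate is added and luminescence measured.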
# Chain of Calcium and integrin-binding protein 1 (Homo sapiens) (Q99828 whole entry, looked up): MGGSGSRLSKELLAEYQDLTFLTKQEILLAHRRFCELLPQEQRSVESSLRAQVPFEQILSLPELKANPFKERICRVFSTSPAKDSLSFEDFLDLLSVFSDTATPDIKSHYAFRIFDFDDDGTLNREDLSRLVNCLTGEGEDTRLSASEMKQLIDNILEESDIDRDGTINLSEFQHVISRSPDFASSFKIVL
# Chain of Protein phosphatase 1D (Homo sapiens) (O15297 whole entry, looked up): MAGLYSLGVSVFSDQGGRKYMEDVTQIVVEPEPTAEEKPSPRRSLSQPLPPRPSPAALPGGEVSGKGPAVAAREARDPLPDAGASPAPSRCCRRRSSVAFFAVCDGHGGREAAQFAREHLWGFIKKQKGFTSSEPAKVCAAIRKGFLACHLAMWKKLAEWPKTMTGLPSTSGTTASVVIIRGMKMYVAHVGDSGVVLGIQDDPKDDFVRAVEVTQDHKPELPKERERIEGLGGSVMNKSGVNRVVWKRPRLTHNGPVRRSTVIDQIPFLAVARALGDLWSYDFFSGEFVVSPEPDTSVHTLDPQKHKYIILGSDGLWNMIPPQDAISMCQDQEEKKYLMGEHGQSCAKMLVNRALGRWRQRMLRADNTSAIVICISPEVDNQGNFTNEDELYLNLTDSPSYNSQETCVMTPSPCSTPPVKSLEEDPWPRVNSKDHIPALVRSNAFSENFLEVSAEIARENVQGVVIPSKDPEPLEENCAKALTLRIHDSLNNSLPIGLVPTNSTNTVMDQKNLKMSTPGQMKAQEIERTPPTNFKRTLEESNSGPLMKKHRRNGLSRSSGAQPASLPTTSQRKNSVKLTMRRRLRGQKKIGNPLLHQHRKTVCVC
# Chain of Single-stranded DNA cytosine deaminase (Homo sapiens) (Q9GZX7 whole entry, looked up): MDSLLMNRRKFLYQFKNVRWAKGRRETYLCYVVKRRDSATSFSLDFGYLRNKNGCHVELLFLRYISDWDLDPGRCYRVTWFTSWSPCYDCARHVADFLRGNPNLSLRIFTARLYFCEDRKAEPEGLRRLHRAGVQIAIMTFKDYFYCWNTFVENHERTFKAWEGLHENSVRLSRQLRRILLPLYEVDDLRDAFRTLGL
# Chain of Lysine-specific demethylase 5B (Homo sapiens) (Q9UGL1 whole entry, looked up): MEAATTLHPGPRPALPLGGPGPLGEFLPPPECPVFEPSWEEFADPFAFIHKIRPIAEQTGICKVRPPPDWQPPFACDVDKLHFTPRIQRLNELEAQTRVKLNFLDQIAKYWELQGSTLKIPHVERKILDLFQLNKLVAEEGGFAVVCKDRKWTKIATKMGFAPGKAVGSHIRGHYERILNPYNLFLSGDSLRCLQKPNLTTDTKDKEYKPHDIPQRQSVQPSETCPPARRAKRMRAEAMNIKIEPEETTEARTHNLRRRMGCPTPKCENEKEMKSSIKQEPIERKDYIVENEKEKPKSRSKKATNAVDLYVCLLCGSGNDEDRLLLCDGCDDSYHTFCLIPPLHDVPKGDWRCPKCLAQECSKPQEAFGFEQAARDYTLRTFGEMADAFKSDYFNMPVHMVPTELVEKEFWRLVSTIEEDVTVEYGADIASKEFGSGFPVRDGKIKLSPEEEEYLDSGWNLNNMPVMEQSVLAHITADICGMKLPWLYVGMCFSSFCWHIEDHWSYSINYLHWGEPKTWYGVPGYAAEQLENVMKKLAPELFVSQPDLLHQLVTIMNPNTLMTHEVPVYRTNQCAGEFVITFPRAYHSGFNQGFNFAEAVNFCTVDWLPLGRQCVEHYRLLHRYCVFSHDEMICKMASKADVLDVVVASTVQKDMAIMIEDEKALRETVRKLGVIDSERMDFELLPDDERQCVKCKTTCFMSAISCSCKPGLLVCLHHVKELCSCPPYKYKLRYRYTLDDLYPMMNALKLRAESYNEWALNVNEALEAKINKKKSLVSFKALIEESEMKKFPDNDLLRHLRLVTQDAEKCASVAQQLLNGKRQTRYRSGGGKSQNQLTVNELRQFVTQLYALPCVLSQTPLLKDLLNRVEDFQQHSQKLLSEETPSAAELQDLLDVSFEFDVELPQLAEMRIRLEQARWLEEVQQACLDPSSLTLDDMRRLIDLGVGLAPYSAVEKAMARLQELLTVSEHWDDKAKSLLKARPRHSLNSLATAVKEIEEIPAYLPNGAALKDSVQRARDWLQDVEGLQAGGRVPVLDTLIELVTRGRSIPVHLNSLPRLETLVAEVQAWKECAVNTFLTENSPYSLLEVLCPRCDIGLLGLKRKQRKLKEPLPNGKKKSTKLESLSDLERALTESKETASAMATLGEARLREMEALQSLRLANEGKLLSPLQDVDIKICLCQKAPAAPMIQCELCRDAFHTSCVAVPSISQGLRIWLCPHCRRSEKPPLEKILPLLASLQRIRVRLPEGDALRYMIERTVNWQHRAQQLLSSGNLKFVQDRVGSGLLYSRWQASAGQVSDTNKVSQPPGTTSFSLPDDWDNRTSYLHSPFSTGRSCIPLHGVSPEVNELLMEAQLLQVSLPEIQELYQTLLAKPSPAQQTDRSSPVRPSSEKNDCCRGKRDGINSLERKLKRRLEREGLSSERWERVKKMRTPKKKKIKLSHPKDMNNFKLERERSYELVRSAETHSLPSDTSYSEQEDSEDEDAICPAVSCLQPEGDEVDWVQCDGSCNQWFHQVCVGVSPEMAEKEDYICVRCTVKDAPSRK
smiles,measurement,setting,value
O=C1NC(c2cccc([N+](=O)[O-])c2)=CCN1c1ccccc1O,Potency,[1],inactive
same,outcome,[2],inactive
same,outcome,[3],inactive
same,Potency,[4],inactive
same,outcome,[5],inactive
same,outcome,[6],inactive
same,outcome,[7],inactive
same,outcome,[8],inactive
same,Potency,[9],inactive
CO[C@]1(NC(=O)CSC(F)F)C(=O)N2C(C(=O)O)=C(CSc3nnnn3CCO)CO[C@H]21,Potency,[1],inactive
same,outcome,[2],inactive
same,Potency,[10],inactive
same,Potency,[11],inactive
same,outcome,[12],inactive
same,Potency,[9],inactive
CCCCNc1ccc(C(=O)OCCN(CC)CC)cc1,Potency,[1],inactive
same,outcome,[2],inactive
same,Potency,[10],inactive
same,Potency,[11],inactive
same,outcome,[12],inactive
same,outcome,[8],inactive
same,Potency,[9],inactive
CN1CCC(N(Cc2cccs2)c2ccccc2)CC1,Potency,[1],inactive
same,outcome,[2],inactive
same,Potency,[10],inactive
same,Potency,[11],inactive
same,outcome,[12],inactive
same,Potency,[13],inactive
CC1c2ccccc2CN1NC(=O)c1ccc(Cl)c(S(N)(=O)=O)c1 (stereo not given),Potency,[1],inactive
same,outcome,[2],inactive
same,Potency,[10],inactive
same,Potency,[11],inactive
same,outcome,[12],inactive
same,outcome,[8],inactive
same,Potency,[9],inactive
O=[N+]([O-])c1ccc(-c2nc(-c3ccc(F)cc3)c(-c3ccncc3)[nH]2)cc1,Potency,[1],79.4 µM (active)
same,outcome,[2],inactive
same,outcome,[3],inactive
same,Potency,[14],4.66 µM (active)
same,outcome,[5],inactive
same,outcome,[6],inactive
same,outcome,[7],inactive
same,outcome,[8],inactive
same,Potency,[9],inactive
O=C(O)CNC(=O)CNC(=O)CNC(=O)CSC(=O)c1ccccc1,Potency,[1],inactive
same,outcome,[2],inactive
same,Potency,[10],inactive
same,Potency,[11],inactive
same,outcome,[12],inactive
same,outcome,[8],inactive
same,Potency,[9],inactive
CCC(C(=O)NC(=O)NC(C)=O)c1ccccc1 (stereo not given),Potency,[1],inactive
same,outcome,[2],inactive
same,Potency,[10],inactive
same,Potency,[11],inactive
same,outcome,[12],inactive
same,outcome,[8],inactive
same,Potency,[9],inactive
N[C@@H](Cn1ccc(=O)c(O)c1)C(=O)O,"activity change, negative = inhibition",[1],13% [at 11.5 µM]
same,outcome,[2],inactive [at 4.91 µM]
same,outcome,[3],inactive
same,Potency,[4],inactive
same,outcome,[5],inactive
same,outcome,[6],inactive
same,outcome,[7],inactive
same,"activity change, negative = inhibition",[9],2.21% [at 12.4 µM]
CCN1C(=O)c2ccccc2C1Nc1ccc(OCCN2CCCCC2)cc1 (stereo not given),Potency,[1],inactive
same,outcome,[2],inactive
same,Potency,[10],inactive
same,Potency,[11],inactive
same,outcome,[12],inactive
same,Potency,[9],inactive
C=CCOc1cc(Cl)ccc1C(=O)NCCN(CC)CC,Potency,[1],inactive
same,outcome,[2],inactive
same,Potency,[10],inactive
same,Potency,[11],inactive
same,outcome,[12],inactive
same,outcome,[8],inactive
same,Potency,[9],inactive
CC(C(=O)O)c1ccc(/C=C2\CCCCC2=O)cc1 (stereo not given),Potency,[1],inactive
same,outcome,[2],inactive
same,Potency,[10],inactive
same,Potency,[11],inactive
same,outcome,[12],inactive
same,outcome,[8],inactive
CC(=O)Nc1ccn(C2COC(COC(=O)c3ccccc3)O2)c(=O)n1 (stereo not given),Potency,[1],inactive
same,outcome,[2],inactive
same,Potency,[10],inactive
same,Potency,[11],inactive
same,outcome,[12],inactive
same,Potency,[9],inactive
O=C(CCCCCCCCC#CI)Oc1ccccc1,Potency,[1],inactive
same,outcome,[2],inactive
same,Potency,[10],inactive
same,Potency,[11],inactive
same,outcome,[12],inactive
same,outcome,[8],inactive
same,Potency,[9],inactive
Brc1ccc([C@H]2CN3CCSC3=N2)cc1,Potency,[1],inactive
same,outcome,[2],inactive
same,Potency,[4],inactive
same,outcome,[5],inactive
same,outcome,[6],inactive
same,outcome,[7],inactive
same,Potency,[9],inactive
Nc1ncnc2n[nH]c(Nc3ccc(F)cc3)c12,Potency,[1],inactive
same,outcome,[2],inactive
same,outcome,[3],inactive
same,outcome,[5],inactive
same,outcome,[6],inactive
same,outcome,[7],inactive
same,outcome,[8],inactive
same,Potency,[9],inactive
O=C1[C@@H]2[C@H]3CC[C@H](C3)[C@@H]2C(=O)N1CCCCN1CCN(c2ncccn2)CC1,Potency,[1],inactive
same,outcome,[2],inactive
same,Potency,[10],inactive
same,Potency,[11],inactive
same,outcome,[12],inactive
same,outcome,[8],inactive
same,Potency,[9],inactive
C=CC[N+]1([C@H]2C[C@H]3[C@@H]4CC[C@H]5C[C@H](OC(C)=O)[C@@H](N6CCCCC6)C[C@]5(C)[C@H]4CC[C@]3(C)[C@H]2OC(=O)CC)CCCCC1,Potency,[1],inactive
same,outcome,[2],inactive
same,Potency,[10],inactive
same,Potency,[11],inactive
same,outcome,[12],inactive
same,outcome,[8],inactive
same,Potency,[9],inactive
O=C1NC2CCCCN2C12CCN(CCCN1c3ccccc3CCc3ccc(Cl)cc31)CC2 (stereo not given),Potency,[1],inactive
same,outcome,[2],inactive
same,Potency,[11],inactive
same,outcome,[12],inactive
same,outcome,[8],inactive
same,Potency,[9],inactive
O=C(O)Cc1ccccc1Oc1ccc(Cl)cc1Cl,Potency,[1],inactive
same,outcome,[2],inactive
same,Potency,[10],inactive
same,Potency,[11],inactive
same,outcome,[12],inactive
same,outcome,[8],inactive
same,Potency,[9],inactive
Clc1ccc2c(c1)N=C(N1CCNCC1)c1ccccc1N2,Potency,[1],inactive
same,outcome,[2],inactive
same,outcome,[3],inactive
same,Potency,[4],inactive
same,outcome,[5],inactive
same,outcome,[6],inactive
same,outcome,[7],inactive
same,outcome,[8],inactive
same,Potency,[9],inactive
Cc1nn(-c2ccccc2)c(C)c1/C=N/N1CCN(Cc2ccccc2)CC1,Potency,[1],inactive
same,outcome,[2],inactive
same,outcome,[3],inactive
same,Potency,[4],inactive
same,outcome,[5],inactive
same,outcome,[6],inactive
same,outcome,[7],inactive
same,outcome,[8],inactive
same,Potency,[9],inactive
O=C1CC[C@H](C(=O)N2CCCCC2)N1,Potency,[1],inactive
same,outcome,[2],inactive
same,Potency,[10],inactive
same,Potency,[11],inactive
same,outcome,[12],inactive
same,outcome,[8],inactive
same,Potency,[9],inactive
Cc1cccc(N(C)C(=S)Oc2ccc3c(c2)CCC3)c1,Potency,[1],inactive
same,outcome,[2],inactive
same,Potency,[10],inactive
same,Potency,[11],inactive
same,outcome,[12],inactive
CCOC(=O)c1ccc(OCCN2C[C@H](O)[C@@H](O)[C@H](O)[C@H]2CO)cc1,Potency,[1],inactive
same,outcome,[2],inactive
same,Potency,[10],inactive
same,outcome,[12],inactive
same,outcome,[8],inactive
same,Potency,[9],inactive
CO/N=C(/C(=O)N[C@@H]1C(=O)N2C(C(=O)O)=C(Cn3nnc(C)n3)CS[C@H]12)c1csc(N)n1,Potency,[1],inactive
same,outcome,[2],inactive
same,Potency,[10],inactive
same,outcome,[12],inactive
